Screens as filed in PubChem BioAssay.
RE007 growth inh: less growth of the S. pombe RE007 Vpr strain | AID 651644 | hit rate 0.21% among 360,000 | S. pombe RE007 Vpr strain, BacTiter-Glo ATP luminescence, 24 h | Potency, µM (titrated, usually from 92.2 µM), without a hit: top-dose activity change, negative = less growth, usual class: inhibitors; active = well fitted falling curve with a large enough effect; inconclusive = small, poorly fitted or top-dose-only effect; inactive = no such curve, though single readings can be large or run the other way; also: % is scaled to controls: 0 for no effect and ±100 for the full control effect; nearly all actives have a fitted effect of over 50% in size
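Fission yeast RE007 carrying one integrated HIV-1 vpr copy, seeded at OD 0.01 in PMG+AL medium with 23 nL pinned compound. Grown 24 h at 30 degrees; viability read by BacTiter-Glo luminescence after 5 min.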
Pf growth 96h: P. falciparum growth inhibition at 96 hour, primary screen for plastid delayed-death inhibitors; P. falciparum luciferase reporter growth, 96 h; Potency, µM (doses to about 28.7 µM), for the others: top-dose activity change, negative = inhibition, actives largely listed as inhibitors; hit rate 6.9% among 320,000; AID 504834; active = well fitted inhibition curve with a large enough effect; inconclusive = small, poorly fitted or top-dose-only effect, or another doubt; inactive = no such curve, though single readings can be large or run the other way; also: % is scaled to controls: 0 for no effect and ±100 for the full control effect
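Two-generation exposure (96 h) targets delayed-death phenotype. Reporter parasites carrying integrated firefly luciferase, in red cells at 2% hematocrit and 0.05% parasitemia final, kept at 37 C, 5% CO2; luminescence loss indicates inhibition.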
NS1 inh: inhibitors of influenza NS1 protein function. Potency, µM (top dose mostly 46.1 µM), without a hit: at the top dose activity, positive = more growth. hit rate 0.4% among 270,000; also: actives are rising curves; nearly all actives have a fitted effect of over 50% in size
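Recovery from NS1-induced slow growth read by OD600 in budding yeast switched to galactose assay medium (pH 6.0, -URA) at 1:100 dilution. Compound 23 nl per well; the matching strain lacking NS1 serves as control.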
Pf growth 48h: inhibits P. falciparum growth in the first generation, 48 h; Potency, µM (series often up to 28.7 µM), for inactives: top-dose activity change, negative = inhibition, actives largely listed as inhibitors; hit rate 5.9% among 310,000; AID 504832; P. falciparum luciferase growth in erythrocytes, 48 h; active = well fitted inhibition curve with a large enough effect; inconclusive = small, poorly fitted or top-dose-only effect, or another doubt; inactive = no such curve, though single readings can be large or run the other way; also: % is scaled to controls: 0 for no effect and ±100 for the full control effect
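Luminescence readout; reporter = integrated firefly luciferase in P. falciparum. RBC culture at 2% hematocrit, 0.1% parasitemia final, 37 C/5% CO2; decreased signal taken as growth inhibition.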
SARS PLP yeast: blocks SARS-CoV papain-like protease in a yeast assay; S. cerevisiae expressing SARS-CoV PLpro, growth rescue; Potency, µM (highest dose often 32.9 µM), for the others: at the top dose activity, positive = growth rescue, most hits filed as activators; hit rate 0.19% among 330,000; AID 485353; also: 0% is about no effect; nearly all actives have a fitted effect of over 55% in size
Active calls of the source: *; ? = inconclusive; . = no result shown; ! = not confirmed by another sample; [ ] = dose if it differs, or a comment. Shown are actives, neighbours in structure and some others; about 9.5% of the full set was active somewhere. Unless noted, calls follow the shape of the full dose curve. Potency is read from the fitted curve at half-maximal effect.

SMILES	RE007 growth inh	Pf growth 96h	NS1 inh	Pf growth 48h	SARS PLP yeast
O=C(CN(C(=O)CSc1nnc(COc2ccccc2)o1)c1ccc(F)cc1)NC1CCCC1	-11%	7%	-30%	9%	-3%
COC(=O)Cn1c(=NC(=O)c2nc3ccccc3s2)sc2cc(S(C)(=O)=O)ccc21	.	87%	8%	45%	14%
NC(=O)[C@H]1CC2(CC(c3cccc(NC(=O)CC(c4ccccc4)c4ccccc4)c3)=NO2)CN1C(=O)C(c1ccccc1)c1ccccc1 (stereo partly drawn)	0%	13µM*	?	10µM*	4%
CC(C)(C)C1=CC(O)(c2ccccc2)C=C(C(C)(C)C)C1=O	8%	?	-42%	10µM*	-10%
COc1cccc(/C=C2\SC(=O)N(CC(=O)NC3C=CS(=O)(=O)C3)C2=O)c1 (stereo not drawn)	-6%	12µM*	0%	?	0%
Cc1ccc(S(=O)(=O)NC(CC(C)C)C(=O)N2CCN(C/C=C/c3ccccc3)CC2)cc1 (stereo not drawn)	-9%	?	.	8.3µM*	15%
CC1Cc2nc(SCC(=O)Nc3ccc(F)cc3F)n(C)c(=O)c2S1 (stereo not drawn)	0%	?	-118%	6.6µM*	5%
CCOC(=O)c1ccc(N=c2sc(C(=O)OC)cc(=O)n2CCCN2CCOCC2)cc1	-12%	4.7µM*!	-61%	?	4%
Cc1cc(C)nc(S/C=C/C(=O)c2ccccc2F)n1	38%	84%	-31%	134%	-1%
COc1ccc(C2CC(=O)C3=C(C2)NC(C)=C(C(=O)Nc2ccccc2C)C3c2coc3ccc(C)cc3c2=O)cc1OC (stereo not drawn)	10%	?	-8%	2.3µM*	-20%
COc1ccc(Cl)cc1NC(=O)C/C(C)=N/NC(=O)c1ccccc1Cl	-18%	13µM*	6%	-9%	-1%
COc1cc(OC)c2ccc(=O)oc2c1C(CC(=O)N1CCCC(C)C1)c1ccc2c(c1)OCO2 (stereo not drawn)	-25%	?	7%	?	-2%
O=S(=O)(c1ccc(SCc2c(F)cccc2Cl)nc1)N1CCCC1	12%	.	.	.	.
COc1cccc(C2=NOC(C(=O)NCCN3CCOCC3)C2)c1 (stereo not drawn)	-2%	8.3µM*	-10%	?	-2%
Cc1ccc(-c2nc(N(C)C3CCN(C)CC3)c3ccccc3n2)cc1	-2%	6.6µM*	-7%	.	-6%
CN(Cc1c(O)ccc2c1oc(=O)c1ccccc12)C1CCCCC1	-6%	?	6%	5.2µM*	-1%
CCC1CCCCN1S(=O)(=O)c1ccc2c(c1)CCN2C(=O)C1CCC1 (stereo not drawn)	3%	.	-67%	9.3µM*	-5%
S=c1c2c(nc3nc[nH]n13)CCC2	?	1.7µM*	-9%	2.1µM*	-7%
O=c1c2ccccc2nc2n1CCN2Cc1ccc(Cl)cc1	17%	2.3µM*	-31%	2.1µM*	-14%
Cc1cc2nc(-c3ccco3)c(Cc3ccccc3C(F)(F)F)n2c(C)c1Br	-22%	.	.	.	.
CSCCC(C(=O)Nc1c(C)cccc1C)N1CCC(Cc2ccccc2)CC1 (stereo not drawn)	-15%	.	.	.	.
CCn1c(CCc2ccccc2)nc2ccccc21	-14%	0.13µM*	-29%	?	-1%
COc1cccc(C(=O)c2ccncc2C(=O)O)c1OC	9%	.	.	.	.
Cc1ccc(NC(=O)C2CCCN(C3=NS(=O)(=O)c4ccccc43)C2)c(O)c1 (stereo not drawn)	9%	15µM*	.	12µM*	1%
COC1=CCC2([N+](=O)[O-])CN(CCO)CC1([N+](=O)[O-])C2 (stereo not drawn)	-14%	?	-1%	23%	30%
SMILES	RE007 growth inh	Pf growth 96h	NS1 inh	Pf growth 48h	SARS PLP yeast
O=S(=O)(NC(=S)NC1CCCCC1)c1ccc(Cl)cc1	-17%	0.52µM*	-50%	40%	-1%
Cc1nc2ccc(NC(=O)c3ccc(Cl)c(S(=O)(=O)N(C)c4ccccc4)c3)cc2s1	0%	?	0%	0%	-9%
O=C(Nc1nnc(C2CC2)s1)C1Cc2ccccc2CN1C(=O)c1ccco1 (stereo not drawn)	-14%	?	.	-24%	1%
O=C(CN1CCN(Cc2ccccc2)CC1)Nc1cccc(S(=O)(=O)N2CCCCCC2)c1	-12%	-26%	.	?	1%
CCOc1ccc(NC2OC(CO)C(O)C(O)C2O)c([N+](=O)[O-])c1 (stereo not drawn)	-18%	5%	.	6%	4%
CCN(CC)S(=O)(=O)c1cccc(C(=O)N[C@H](C(=O)Nc2nc3ccccc3s2)C(C)C)c1	3%	?	5%	0%	29%
Nc1nccc(Nc2ccc(S(N)(=O)=O)cc2)n1	.	.	-3%	.	.
COc1ccc(/C=N/n2c(C)nc3ccccc3c2=O)cc1	12%	67%	-11%	49%	-13%
Cc1cccc(C(C)C)c1NS(=O)(=O)c1cn(C)nc1C	-11%	-1%	4%	?	8%
CC(=O)c1ccc(NC(=O)C2Cc3ccccc3CN2C(=O)c2ccccc2)cc1 (stereo not drawn)	9%	15µM*	-2%	-21%	-3%
CCc1cc(SC#N)cc(C)c1NC(=O)CCl	23%	?	-24%	13µM*	-18%
CCCCCCSc1nnc2[nH]c(=O)cc(N)n12	0%	5.2µM*	-6%	?	9%
CCn1c(SCC(=O)N/N=C/c2c[nH]c3ccccc23)nnc1-c1ccc(C(C)(C)C)cc1	26%	10µM*	7%	?	10%
Cc1cc(=O)oc2cc3oc(=O)cc(C)c3cc12	1%	4.7µM*	10%	3%	-4%
C[C@@H](C(=O)Nc1cccnc1)n1c(=O)[nH]c2ccccc2c1=O	3%	?	3%	12µM*	8%
CCOC(=O)N1CCN(C(=O)c2ccc3oc(CCCc4ccccc4)nc3c2)CC1	4%	10µM*	-42%	-6%	.
COc1ccc(-c2cc(C(F)F)n3ncc(C(=O)Nc4ccc(C(=O)N5CCOCC5)cc4)c3n2)cc1	10%	44%	1%	?	0%
COc1ccc(NC(=O)Nc2cccc(C)n2)cc1	-8%	5%	-17%	140%	-7%
CN(C)c1oc(-c2ccc(OCc3ccccc3)cc2)nc1C#N	6%	5.2µM*	-15%	-14%	-11%
Fc1ccc(-c2csc3ncnc(N4CCN(c5ccccc5)CC4)c23)cc1	8%	5.9µM*	-17%	12µM*	-5%
Cc1cc(Oc2cc(NN3CCCCC3)c([N+](=O)[O-])cc2[N+](=O)[O-])ccc1[N+](=O)[O-]	0%	?	-17%	2%	-1%
CCOC(=O)c1cc(-c2ccccc2)sc1NC(=O)C(C)(C)C	4%	?	-13%	9.3µM*	9%
CCN1CCCC1CNCc1cccc(OC)c1OCc1ccccc1 (stereo not drawn)	2%	12µM*	15%	-26%	18%
Cc1ccc(-n2c(SCC(=O)N3CCOCC3)nc(O)cc2=O)cc1	1%	?	?	10%	0%
